p53ts 39C kill = kills p53ts cells at the nonpermissive temperature; H1299-p53A138V viability at 39C, ATP luminescence, 24 h; Potency, µM (doses to about 46.1 µM), usual class: cytotoxic; hit rate 1.5% among 130,000; AID 902; further: nearly all actives have a fitted effect of over 55% in size
Luciferase inh = blocks Photinus pyralis firefly luciferase activity | P08659 | Potency, µM (highest dose often 57.1 µM), actives largely listed as inhibitors | AID 411 | hit rate 2.2% among 72,000 | purified firefly luciferase, luminescence, 8 min; further: nearly all actives have a fitted effect of over 40% in size
Target sequence (P08659 whole entry, looked up): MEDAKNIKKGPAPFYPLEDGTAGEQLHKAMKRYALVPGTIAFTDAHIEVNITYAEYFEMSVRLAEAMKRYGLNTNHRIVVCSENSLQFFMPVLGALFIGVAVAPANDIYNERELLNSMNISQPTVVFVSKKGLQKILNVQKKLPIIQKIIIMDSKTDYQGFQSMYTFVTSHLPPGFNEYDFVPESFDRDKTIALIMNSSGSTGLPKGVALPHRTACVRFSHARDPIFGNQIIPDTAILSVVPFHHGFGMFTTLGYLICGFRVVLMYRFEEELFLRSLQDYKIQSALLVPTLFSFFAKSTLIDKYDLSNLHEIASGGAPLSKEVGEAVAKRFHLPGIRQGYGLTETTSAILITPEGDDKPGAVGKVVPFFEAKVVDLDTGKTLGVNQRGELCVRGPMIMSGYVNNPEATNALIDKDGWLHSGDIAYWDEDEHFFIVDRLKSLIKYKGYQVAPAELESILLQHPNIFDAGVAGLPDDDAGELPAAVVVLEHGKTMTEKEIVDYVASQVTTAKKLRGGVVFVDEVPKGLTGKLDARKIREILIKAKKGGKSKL
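qHTS concentration-response profiling: light output of P. pyralis luciferase with luciferin and 10 uM ATP, imidazole buffer pH 7.2. Read by luminescence after 8-min room-temperature incubation.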
Imprint erasure = genomic imprint erasure induction | mouse ES Peg3-LacZ reporter, beta-gal luminescence, 40 h | Potency, µM (doses to about 60.7 µM), usual class: activators | hit rate 0.02% among 110,000 | AID 1948
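Imprint erasure is scored as LacZ activity from the silenced maternal Peg3 allele in feeder-free female ES cells cultured 40 h with LIF. Luminescence is normalized to in-plate negative controls and fitted to the Hill equation.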
p53ts 32C tox = cytotoxicity in p53ts cells at permissive temperature | Potency, µM (top dose mostly 46.1 µM), actives largely listed as cytotoxic | H1299-p53A138V at 32C, ATP luminescence viability, 24 h | hit rate 0.93% among 130,000 | AID 924; further: nearly all actives have a fitted effect of over 55% in size
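Viability by ATPlite luminescence after 24 h compound treatment (up to 46 uM) at the permissive 32C. Cells are H1299 carrying p53 A138V. Scale runs from DMSO basal to 100 uM tamoxifen as full kill; AC50 from Hill fits.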
IkB sig inh = inhibitors of IkB signaling in ABC-DLBCL cells; AID 445; hit rate 0.04% among 110,000; Potency, µM (series often up to 57.1 µM); ABC-DLBCL IkBa-CBG/CBR dual luciferase ratio, 4 h; response scale: scaled: untreated 0%, proteasome inhibitor 100%; active means well fitted curve in the direction sought with a large enough effect in the signal ratio, not every such curve was filed as active; inconclusive means small, poorly fitted or top-dose-only effect, or a change in a side signal; the % refers to the signal ratio;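 further: the direction sought is a rising ratio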
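In this assay, an IκBα–CBG68 fusion accumulates when IKK-driven degradation is blocked; native CBR normalizes for cell number. OCI-Ly3 cells were treated 4 h with compound and doxycycline, then green and red light read after Chroma-Glo addition.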
Each line names hits and unclear results; the compound was inactive in the other large screens; ! = not confirmed by another sample. Only some compounds are listed: those with a hit (about 2.4% of all), similar ones and a draw of the others. Unless noted, the call rests on the fitted dose curve; in most records, active means well fitted curve in the direction sought with a large enough effect; inconclusive means small, poorly fitted or top-dose-only effect, or another doubt; inactive means no such curve, though single readings can be large; an effect the other way counts as inactive or inconclusive.

CC(=O)[O][Hg][c]1ccccc1	p53ts 39C kill 1.58µM, p53ts 32C tox 1µM, IkB sig inh inconclusive (no result: Luciferase inh)
CC(C)(COCC1CO1)COCC1CO1 (centres undefined)	none (no result: Luciferase inh)
COc1ccc2c(c1)-c1nc(NC(=O)c3ccc(Cl)cc3)sc1CC2	p53ts 39C kill 10µM, p53ts 32C tox inconclusive (no result: Luciferase inh)
CNc1ccccc1C(=O)O	none (no result: Luciferase inh, IkB sig inh)
CN(C)CCC(C#N)(c1ccccc1)c1ccccc1	none
COc1c(C)cc(Br)cc1C(=O)Nc1ccc(-c2nc3ncccc3o2)cc1	p53ts 39C kill 6.31µM (no result: Luciferase inh)
N#CC(C#N)=Cc1cc(O)c(O)c(O)c1	p53ts 39C kill inconclusive, p53ts 32C tox inconclusive
CCCCCCCCCCCCCC(=O)O[C@H]1[C@@H](C)[C@@]2(O)[C@@H](C=C(CO)C[C@]3(O)C(=O)C(C)=C[C@@H]23)C2C(C)(C)[C@]21OC(C)=O (some centres undefined)	p53ts 39C kill 15.8µM, p53ts 32C tox inconclusive, IkB sig inh inconclusive (no result: Imprint erasure)
NC(=O)CI	p53ts 39C kill 5.01µM, p53ts 32C tox 6.31µM
CCOc1ccc(-c2cc(C(=O)N3CCC4(CC3)OCCO4)c3ccccc3n2)cc1	p53ts 39C kill inconclusive, Luciferase inh 0.631µM, p53ts 32C tox inconclusive
CN[C@@H]1C[C@H](c2ccc(Cl)c(Cl)c2)c2ccccc21	p53ts 39C kill 25.1µM, IkB sig inh inconclusive
COc1ccc(NC(=O)c2oc3ccc(S(=O)(=O)N(C)C4CCCCC4)cc3c2C)cc1	p53ts 39C kill inconclusive, IkB sig inh inconclusive (no result: Luciferase inh)
CCCCCCC(C)(C)c1ccc([C@@H]2C[C@H](O)CC[C@@H]2CCCO)c(O)c1	p53ts 39C kill 6.31µM, p53ts 32C tox 12.6µM, IkB sig inh inconclusive
N[C@]1(C(=O)O)CC[C@@H](C(=O)O)C1	none (no result: p53ts 39C kill, Imprint erasure, p53ts 32C tox)
O=C(O)[C@@H]1[C@H](C(=O)O)[C@]2(Cl)C(Cl)=C(Cl)[C@@]1(Cl)C2(Cl)Cl	p53ts 39C kill 1µM, p53ts 32C tox inconclusive, IkB sig inh 3.16µM
C[CH2][Hg][S]c1ccccc1C(=O)O	p53ts 39C kill 1.26µM, p53ts 32C tox 1µM (no result: Luciferase inh, IkB sig inh)
COc1ccc2nc(N3CCN(C(=O)CS(=O)(=O)c4ccc(C)cc4)CC3)sc2c1	p53ts 39C kill 7.94µM, p53ts 32C tox 11.2µM (no result: Luciferase inh)
CC(=O)[C@@H]1CC[C@H]2[C@H]3CC[C@H]4C[C@@H](O)CC[C@]4(C)[C@@H]3CC[C@]12C	none (no result: Imprint erasure)
CC(C)C[C@H](NP(=O)(O)O[C@@H]1O[C@@H](C)[C@@H](O)[C@@H](O)[C@H]1O)C(=O)N[C@@H](Cc1c[nH]c2ccccc12)C(=O)O	none (no result: Imprint erasure)
C[C@@]12CC[C@H]3[C@@H](CCC4=C(O)C(=O)CC[C@]43C)[C@H]1CCC2=O	none (no result: Imprint erasure)
O=S1OCC2C(CO1)C1(Cl)C(Cl)=C(Cl)C2(Cl)C1(Cl)Cl (centres undefined)	none (no result: Luciferase inh)
CCC(C)C(=O)c1c(O)c(C)c2oc3c(C)c(O)c(C(=O)C(C)CC)c(O)c3c2c1O (centres undefined)	p53ts 39C kill 12.6µM, p53ts 32C tox 12.6µM (no result: Luciferase inh, IkB sig inh)
CCC(=O)OC1CCC2C3CCc4cc(O)ccc4C3CC[C@]12C (some centres undefined)	p53ts 39C kill 10µM, p53ts 32C tox inconclusive (no result: Luciferase inh, IkB sig inh)
c1ccc(C(OCCN2CCNCC2)c2ccccc2)cc1	none
N[C@@H](Cc1cc(O)c(O)cc1O)C(=O)O	none (no result: Imprint erasure)
COc1cc2c(cc1OC)[C@@]13CCN4C=C5CCO[C@H]6CC(=O)N2[C@@H]1[C@@H]6[C@H]5C[C@H]43	none (no result: Imprint erasure)
CNCCc1ccc(O)c(O)c1	p53ts 39C kill 20µM, p53ts 32C tox inconclusive
CN[C@@H]1C[C@@H](c2ccc(Cl)c(Cl)c2)c2ccccc21	p53ts 39C kill 12.6µM, p53ts 32C tox 20µM
c1cc(OCC2CO2)cc(OCC2CO2)c1 (centres undefined)	p53ts 39C kill 25.1µM, IkB sig inh inconclusive (no result: Luciferase inh)
CNC(C(=O)c1ccccc1)C(OC)c1ccccc1 (centres undefined)	none
C(=C/c1ccccc1)/CN1CCN(CCOC(c2ccccc2)c2ccccc2)CC1	p53ts 39C kill 31.6µM, IkB sig inh inconclusive
CC[n+]1c(-c2ccccc2)c2cc(N)ccc2c2ccc(N)cc21	p53ts 39C kill 2.51µM, p53ts 32C tox 3.98µM!, IkB sig inh inconclusive (no result: Luciferase inh)
O=C(O)c1cc(O)c(O)c(O)c1	p53ts 39C kill 10µM, p53ts 32C tox 12.6µM (no result: Luciferase inh)

Screens (PubChem)
